Tau FP inhib = inhibitors of human tau fibril formation. P10636. K18 P301L tau heparin fibrillization, Alexa594 FP, 6 h. Potency, µM (top dose mostly 57.7 µM), hits mostly inhibitors. 0.39% of 280,000 active. AID 1468; note: nearly all actives have a fitted effect of over 55% in size
Target sequence (P10636 561-689 P618L limits assumed): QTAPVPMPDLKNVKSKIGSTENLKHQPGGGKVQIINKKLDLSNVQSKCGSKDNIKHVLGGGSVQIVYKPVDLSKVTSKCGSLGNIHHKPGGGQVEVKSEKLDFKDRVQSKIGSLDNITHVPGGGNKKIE
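Recombinant K18 P301L […], labeled with Alexa 594 at 0.24 uM over 15 uM unlabeled; heparin inducer 20 uM final; 37 C, 6 hr; FP endpoint.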
KDM4E inh = JMJD2E (human) inhibition. JMJD2E catalytic domain, FDH-coupled NADH fluorescence (FDH is formaldehyde dehydrogenase). Potency, µM (series often up to 57.1 µM), most hits filed as inhibitors. 1.6% of 230,000 active. AID 2147; active = well fitted inhibition curve with a large enough effect, not every such curve was filed as active; inconclusive = small, poorly fitted or top-dose-only effect, or another doubt; inactive = no such curve, though single readings can be large or run the other way; note: nearly all actives have a fitted effect of over 50% in size
Target sequence (B2RXH2 1-337 limits assumed): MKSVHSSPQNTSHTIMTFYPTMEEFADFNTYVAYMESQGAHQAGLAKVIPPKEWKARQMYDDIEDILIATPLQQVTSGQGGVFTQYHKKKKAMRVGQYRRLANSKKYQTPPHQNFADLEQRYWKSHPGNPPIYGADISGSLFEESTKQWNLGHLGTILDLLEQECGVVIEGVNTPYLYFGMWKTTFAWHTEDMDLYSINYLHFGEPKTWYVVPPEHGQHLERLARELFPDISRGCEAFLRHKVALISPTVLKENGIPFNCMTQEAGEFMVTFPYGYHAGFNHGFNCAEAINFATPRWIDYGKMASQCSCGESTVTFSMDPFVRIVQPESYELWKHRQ
Coupling enz = coupling enzyme interference in Giardia aldolase counter-screen; coupling enzyme system counterscreen, AmpLite Red fluorescence; activity change, negative = inhibition, % at 58.2 µM, hits read low; 0.67% of 290,000 active; AID 2472; in the data active = activity change below about -30%
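Counterscreen lacking aldolase: glyceraldehyde-3-phosphate coupling-enzyme reagent preincubated 10 min at RT with compound (at 57.5 uM final), then substrate/coupling system with AmpLite Red added; fluorescence read at 525/598 nm after 20 min RT.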
Tau fluor cs = counter-screen for tau fibril formation inhibitors; tau K18 P301L Alexa594 fluorescence, heparin fibrillization; Potency, µM (highest dose often 57.7 µM); 0.93% of 280,000 active; note: nearly all actives have a fitted effect of over 55% in size
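Human K18 P301L tau (15 uM unlabeled plus 0.24 uM Alexa 594-labeled, final) in 100 mM sodium acetate pH 7 was mixed with compound and 20 uM heparin and incubated 6 hr at 37 C.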
Tau fibril ThT = inhibitors of human tau fibril formation, thioflavin T binding. Potency, µM (series often up to 57.4 µM), usual class: inhibitors. recombinant tau K18 P301L (four-repeat tau fragment), heparin-induced fibrillization, ThT fluorescence. 2.1% of 270,000 active. AID 1460; note: nearly all actives have a fitted effect of over 55% in size
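Heparin-induced fibrillization of the P301L-mutant K18 repeat-domain fragment of human tau was followed by ThT binding in quantitative high-throughput format.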
Large screens that a line does not name were inactive; [ ] = remark or other dose. A selection: hits, their analogues and other compounds. The true share with any hit is near 3%. Unless noted, calls come from the whole dose curve; as a rule, active = well fitted curve in the direction sought with a large enough effect; inconclusive = small, poorly fitted or top-dose-only effect, or another doubt; inactive = no such curve, though single readings can be large; an effect the other way counts as inactive or inconclusive.

COc1cccc([C@@H]2Oc3ccc(OC)cc3C(=O)[C@H]2OC(=O)NCCc2ccc(OC)c(OC)c2)c1	Tau fibril ThT inconclusive
O=C(Nc1ccc(F)c(Cl)c1)N1CCN(C(=O)c2nsc3ccccc23)CC1	none (no result: KDM4E inh, Coupling enz)
CC(=O)Nc1ccc(Nc2cc(C)nc3c(-c4ccccc4)c(C)nn23)cc1	KDM4E inh inconclusive, Tau fluor cs 14µM[quencher], Tau fibril ThT inconclusive
CCCS(=O)(=O)c1ncc(Cl)c(C(=O)N(Cc2ccccc2)Cc2ccco2)n1	Tau fibril ThT inconclusive (no result: KDM4E inh, Coupling enz)
Cc1cc(SCC(=O)N/N=C/c2ccc(O)c(O)c2O)c(C)cc1Br	Tau FP inhib 13µM, KDM4E inh 10µM, Coupling enz -32, Tau fluor cs 14µM[quencher], Tau fibril ThT 7.9µM
CCc1ccc2c(c1)C(=O)C(=O)N2CC(=O)Nc1ccc(NC(=O)c2ccccn2)cc1	Tau fluor cs inconclusive, Tau fibril ThT 14µM
COc1ccc2c(Sc3ccccc3)c(C(=O)NCCCN3CCCCC3)[nH]c2c1	none (no result: KDM4E inh, Coupling enz)
COc1ccc(C2NC(=O)NC3=C2CCc2ccccc23)cc1 (stereo unspecified)	Tau FP inhib inconclusive, KDM4E inh inconclusive, Tau fibril ThT 25.1µM
O/C(=C\c1ccc2ccccc2n1)c1ccc(O)cc1O	Tau fluor cs inconclusive, Tau fibril ThT 1.8µM
Cc1ccc(C)c(NC(=O)CCc2nc3cccnc3n2Cc2cccs2)c1	none (no result: KDM4E inh, Coupling enz)
Cc1ccccc1Nc1nnc(-c2ccc(C)c(S(=O)(=O)NCC3CCCO3)c2)c2ccccc12 (stereo unspecified)	none (no result: KDM4E inh, Coupling enz)
COc1ccc(NC(=O)c2ccc(-c3ccccc3C(F)(F)F)o2)cc1	Tau fluor cs 25µM[quencher], Tau fibril ThT 25µM
COc1ccc(Cl)cc1Nc1nc(-c2sc(NC(=O)CC(C)C)nc2C)cs1	KDM4E inh inconclusive, Tau fluor cs inconclusive, Tau fibril ThT inconclusive
CC(O)CNc1nc2sc3c(c2c(=O)n1CCc1ccccc1)CCCCC3 (stereo unspecified)	Tau fluor cs 10µM[quencher], Tau fibril ThT inconclusive
CCOC(=O)c1cnc2ccc(C(=O)OC)cc2c1Nc1ccc(N2CCOCC2)cc1	Tau fluor cs inconclusive, Tau fibril ThT 14µM (no result: KDM4E inh, Coupling enz)
CC(/C=N/NC(=O)Cc1cccn1C)=C\c1ccco1	Tau FP inhib inconclusive, KDM4E inh inconclusive, Tau fibril ThT 28.2µM
CN(C)c1ccc(/C=N/NC(=O)C(=O)/C=C2\NC3(CCCC3)Cc3ccccc32)cc1	Tau fibril ThT 2.24µM
O=C(NNC(=S)NC(=O)c1sc2ccccc2c1Cl)c1ccc(Cl)cc1	Tau fibril ThT 14µM
Oc1c(C(Nc2ccccn2)c2ccccn2)ccc2cccnc12 (stereo unspecified)	KDM4E inh inconclusive, Tau fibril ThT inconclusive
CCOC(=O)c1cc(OC(=O)c2ccccc2F)n(-c2ccccc2)n1	none (no result: KDM4E inh, Coupling enz)
N#CC(C#N)=Cc1ccc(NC(=O)c2ccc(Br)cc2)cc1	Tau FP inhib inconclusive, KDM4E inh 20µM, Tau fibril ThT inconclusive
O=C(Cn1c(=O)oc2cc(S(=O)(=O)NC3CCCC3)ccc21)Nc1ccc(F)c(F)c1	none (no result: KDM4E inh, Coupling enz)
COC(=O)C1=C(C(=O)OC)[C@@H]2N(C)c3ccc(OC)cc3[C@@]23C[C@@H](C(=O)OC)N(S(=O)(=O)c2ccc(C#N)cc2)C3=N1	none
COc1ccc2nc(/N=C/c3c(C)[nH]n(-c4ccc(C)cc4C)c3=O)sc2c1	Tau FP inhib inconclusive, Tau fibril ThT inconclusive
Cc1ccc(/C=C/C(=O)c2c(C)cc(C)[nH]c2=O)cc1	none
CCOC(=O)C1=C(C)N(c2ccc(C)cc2)C(=O)/C1=C\c1cccs1	Tau fibril ThT 16µM
COC(=O)C(C(=O)OC)C1c2ccccc2C=C(C)N1C(=O)OC (stereo unspecified)	none
O=S(=O)(Nc1ccc(O)c2ccccc12)c1cccs1	Coupling enz -34.7 (no result: Tau FP inhib, KDM4E inh, Tau fluor cs, Tau fibril ThT)
CC(C)CN1C(=O)/C(=C(/C#N)C(=O)NC2CCCCC2)c2ccccc21	Tau FP inhib inconclusive, Tau fibril ThT 18µM
COc1ccc(N(CC(=O)NCCc2ccc(C)cc2)S(=O)(=O)c2c(C)nn(C)c2C)cc1	none (no result: KDM4E inh, Coupling enz)
CN1C(=O)/C(=C/c2ccc(O)c([N+](=O)[O-])c2)NC1=S	Tau fibril ThT 16µM
CC1Cc2cc(/C=C3/SC(=S)NC3=O)ccc2O1 (stereo unspecified)	none (no result: Tau fibril ThT)
CC(C)CSc1n[nH]c(=S)s1	KDM4E inh 10µM
Cc1ccc(NCC(=O)N/N=C/c2cc3ccccc3nc2Cl)cc1	Tau fluor cs inconclusive, Tau fibril ThT 17.8µM
COc1ccc2nc(Nc3ccccc3)sc2c1	Tau fluor cs 18µM[quencher], Tau fibril ThT 14µM
CCOC(=O)C1=C(Cc2ccc(C)cc2)C(=O)c2ccccc2C1=O	Tau FP inhib 35µM, Coupling enz -47, Tau fluor cs inconclusive, Tau fibril ThT 16µM
COC(=O)C1=C[C@@H](C(=O)OC)C2C3=C(C(=O)[C@@]2(C)NC(=O)c2ccccc2)[C@H](c2ccccc2)[C@@H]2C(=O)N(c4ccccc4)C(=O)[C@@H]2[C@@H]3C1 (stereo partly specified)	none (no result: Tau FP inhib, KDM4E inh, Tau fluor cs, Tau fibril ThT)
CCN(CC)c1ccc(/C=N/Nc2nc3ccccc3[nH]2)c(O)c1	KDM4E inh 16µM, Tau fluor cs 18µM[quencher], Tau fibril ThT 14µM
Cc1c2ccccc2nc2c(F)c(NCCO)c(F)c(F)c12	Tau FP inhib inconclusive, Tau fluor cs inconclusive, Tau fibril ThT 13µM
CCCN(Cc1cccs1)C(=O)Nc1cc(C)cc(C)c1	none (no result: KDM4E inh, Coupling enz)
O=C1N[C@@H]2[C@H](CCCCC(=O)Oc3ccc([N+](=O)[O-])cc3)SC[C@H]2N1	none (no result: Tau FP inhib, KDM4E inh, Tau fluor cs, Tau fibril ThT)
Cc1cc(C)cc(OCc2cc(=O)n3cc(C)sc3n2)c1	Tau fibril ThT inconclusive (no result: KDM4E inh, Coupling enz)
O=[N+]([O-])c1ccc(O)c2ncccc12	Tau FP inhib inconclusive, KDM4E inh inconclusive, Coupling enz -35, Tau fibril ThT inconclusive
O=C(O)c1ccccc1NC(=S)NC(=O)c1sc2ccccc2c1Cl	KDM4E inh inconclusive, Tau fibril ThT inconclusive
Cc1nn(-c2ccccc2)c2nc(C3CC3)cc(C(=O)Nc3cccc(F)c3)c12	Tau FP inhib inconclusive (no result: KDM4E inh, Coupling enz)
O=c1[nH]c2ccccc2nc1/C=C/c1ccccc1	KDM4E inh inconclusive, Tau fibril ThT inconclusive
Cc1ccc(C2CC(=O)N3CN(c4ccc(Br)cc4)CSC3=C2C#N)o1 (stereo unspecified)	Tau FP inhib inconclusive, Coupling enz -38, Tau fibril ThT inconclusive
CC12CCC=CC1C(c1ccc(C(F)(F)F)cc1)N(Cc1ccccc1)C2=O (stereo unspecified)	none (no result: Tau FP inhib, KDM4E inh, Tau fluor cs, Tau fibril ThT)
CCN1CCN(c2cc(C)c3cc(NC(=O)Cc4ccccc4OC)ccc3n2)CC1	Tau FP inhib inconclusive, KDM4E inh inconclusive
Cc1ccccc1NC(=O)Nc1ccc2nc(N3CCN(C)CC3)cc(C)c2c1	Tau FP inhib inconclusive, Tau fluor cs 14µM[quencher], Tau fibril ThT inconclusive (no result: KDM4E inh, Coupling enz)
